The text below walks through data of PMC7862700, “An all-to-all approach to the identification of sequence-specific readers for epigenetic DNA modifications on cytosine”.

Holding throughout (experiment): DAPPL (digital affinity profiling via proximity ligation, sequencing); 10 mM Tris-HCl pH 7.5, 50 mM NaCl, 1 mM DTT, 4% glycerol, room temperature, 30 min; GST-TFs on glutathione beads, 16-mer random dsDNA library, 0.1% formaldehyde crosslink after washing; high values mean tight binding
Conditions in all cases: protein: recombinant; tags: N-terminal GST; dsDNA, one strand shown

In one test the target is T1, FLI1 (Homo sapiens, UniProt Q01543 1-452).
T1 sequence: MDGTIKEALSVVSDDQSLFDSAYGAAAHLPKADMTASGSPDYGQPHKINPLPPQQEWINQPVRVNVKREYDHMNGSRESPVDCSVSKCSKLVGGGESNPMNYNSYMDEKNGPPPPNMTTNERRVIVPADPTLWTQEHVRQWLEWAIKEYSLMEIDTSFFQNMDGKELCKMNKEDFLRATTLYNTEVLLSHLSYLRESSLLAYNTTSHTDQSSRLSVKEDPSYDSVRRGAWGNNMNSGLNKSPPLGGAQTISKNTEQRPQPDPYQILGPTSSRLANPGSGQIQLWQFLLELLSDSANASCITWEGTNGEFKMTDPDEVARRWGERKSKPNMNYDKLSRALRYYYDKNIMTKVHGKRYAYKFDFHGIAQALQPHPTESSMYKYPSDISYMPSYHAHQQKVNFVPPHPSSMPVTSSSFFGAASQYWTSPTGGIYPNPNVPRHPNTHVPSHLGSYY
In a few lines:
(§1)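 After expression in yeast as GST fusions, human transcription factors were bound to glutathione beads, DNA-barcoded and mixed with a tag-only sample. The pools were incubated with 200 nmole of a 16-mer random double-stranded DNA library in Tris/NaCl/DTT/glycerol buffer (30 min, room temperature), washed and crosslinked with 0.1% formaldehyde. Proximity ligation with BsaI/T4 ligase ran for 1 h at 37 °C, before PCR amplification and sequencing on an Illumina NextSeq500. Binding signal is a hexamer's read frequency for a factor divided by its frequency for the tag-only sample.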

A further test concerns the target T2, ELK1 (Homo sapiens, UniProt P19419 1-428).
T2 sequence: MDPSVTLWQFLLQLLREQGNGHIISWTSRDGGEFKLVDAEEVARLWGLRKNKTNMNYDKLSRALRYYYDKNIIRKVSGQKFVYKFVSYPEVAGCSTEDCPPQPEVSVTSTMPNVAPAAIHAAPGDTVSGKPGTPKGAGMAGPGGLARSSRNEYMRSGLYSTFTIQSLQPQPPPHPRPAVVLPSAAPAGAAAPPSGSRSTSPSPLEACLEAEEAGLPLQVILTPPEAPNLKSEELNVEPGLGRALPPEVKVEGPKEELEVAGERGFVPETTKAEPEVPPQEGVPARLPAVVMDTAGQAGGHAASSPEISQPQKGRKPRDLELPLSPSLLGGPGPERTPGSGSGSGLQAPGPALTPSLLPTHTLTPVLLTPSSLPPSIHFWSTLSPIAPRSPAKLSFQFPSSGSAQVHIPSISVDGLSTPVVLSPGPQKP
In a few lines:
as §1

The next test has as its target T3, GABPA (Homo sapiens, UniProt Q06546 1-454).
T3 sequence: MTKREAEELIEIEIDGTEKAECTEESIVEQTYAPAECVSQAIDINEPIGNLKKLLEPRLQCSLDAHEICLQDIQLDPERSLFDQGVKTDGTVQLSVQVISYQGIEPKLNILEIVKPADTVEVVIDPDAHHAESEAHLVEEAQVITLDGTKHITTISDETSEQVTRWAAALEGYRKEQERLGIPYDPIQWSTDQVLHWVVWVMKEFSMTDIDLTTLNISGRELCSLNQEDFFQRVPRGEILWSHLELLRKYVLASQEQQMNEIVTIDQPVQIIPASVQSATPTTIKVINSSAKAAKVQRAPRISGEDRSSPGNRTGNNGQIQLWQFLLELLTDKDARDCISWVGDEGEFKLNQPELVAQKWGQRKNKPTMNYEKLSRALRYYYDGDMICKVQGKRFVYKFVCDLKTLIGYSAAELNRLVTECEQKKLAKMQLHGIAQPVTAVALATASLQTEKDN
The method in brief:
as §1

The target in another test is T4, ERG (Homo sapiens, UniProt P11308 1-479).
T4 sequence: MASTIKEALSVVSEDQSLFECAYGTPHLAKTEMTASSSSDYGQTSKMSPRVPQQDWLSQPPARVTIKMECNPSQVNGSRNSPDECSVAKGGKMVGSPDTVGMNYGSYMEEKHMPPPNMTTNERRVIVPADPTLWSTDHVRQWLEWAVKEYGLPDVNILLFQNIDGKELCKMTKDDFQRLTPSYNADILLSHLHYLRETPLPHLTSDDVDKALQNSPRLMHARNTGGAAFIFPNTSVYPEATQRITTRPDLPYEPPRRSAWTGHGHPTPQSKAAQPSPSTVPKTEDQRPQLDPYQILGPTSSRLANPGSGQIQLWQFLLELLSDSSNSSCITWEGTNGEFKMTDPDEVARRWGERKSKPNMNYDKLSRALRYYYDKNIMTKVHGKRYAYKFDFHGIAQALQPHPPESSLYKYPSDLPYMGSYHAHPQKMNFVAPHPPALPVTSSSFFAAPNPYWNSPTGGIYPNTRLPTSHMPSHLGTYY
In a few lines:
as §1

Another test concerns the target ELF1 (Homo sapiens, UniProt P32519 1-619). In a few lines:
as §1

The target of another test is T5, EHF (Homo sapiens, UniProt Q9NZC4 1-300).
T5 sequence: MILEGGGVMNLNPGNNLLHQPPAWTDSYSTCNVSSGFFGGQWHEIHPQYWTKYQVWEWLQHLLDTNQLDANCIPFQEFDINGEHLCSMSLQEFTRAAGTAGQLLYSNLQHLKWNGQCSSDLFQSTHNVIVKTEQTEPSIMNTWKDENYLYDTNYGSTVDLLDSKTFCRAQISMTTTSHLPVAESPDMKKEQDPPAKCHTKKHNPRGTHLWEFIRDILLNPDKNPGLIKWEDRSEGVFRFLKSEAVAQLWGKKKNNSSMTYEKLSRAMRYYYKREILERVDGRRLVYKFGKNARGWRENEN
The method in brief:
as §1

The next test concerns the target SPI1 (Homo sapiens, UniProt P17947 1-270). In a few lines:
as §1

The next test addresses SPIB (Homo sapiens, UniProt Q01892 1-262). In a few lines:
as §1

The next test deals with T6, ELK3 (Homo sapiens, UniProt P41970 1-407).
T6 sequence: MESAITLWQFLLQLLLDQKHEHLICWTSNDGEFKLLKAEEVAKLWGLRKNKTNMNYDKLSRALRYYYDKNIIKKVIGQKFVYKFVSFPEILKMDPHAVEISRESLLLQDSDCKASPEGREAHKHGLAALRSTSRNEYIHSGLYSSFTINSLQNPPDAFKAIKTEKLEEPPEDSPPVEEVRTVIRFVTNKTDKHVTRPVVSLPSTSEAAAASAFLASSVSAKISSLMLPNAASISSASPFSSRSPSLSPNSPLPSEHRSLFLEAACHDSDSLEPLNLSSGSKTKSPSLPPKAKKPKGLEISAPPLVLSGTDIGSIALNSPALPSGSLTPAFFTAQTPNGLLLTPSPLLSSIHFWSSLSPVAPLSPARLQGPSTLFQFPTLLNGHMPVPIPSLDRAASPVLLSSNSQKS
The method in brief:
as §1

Chain of SPIB (Q01892 whole entry): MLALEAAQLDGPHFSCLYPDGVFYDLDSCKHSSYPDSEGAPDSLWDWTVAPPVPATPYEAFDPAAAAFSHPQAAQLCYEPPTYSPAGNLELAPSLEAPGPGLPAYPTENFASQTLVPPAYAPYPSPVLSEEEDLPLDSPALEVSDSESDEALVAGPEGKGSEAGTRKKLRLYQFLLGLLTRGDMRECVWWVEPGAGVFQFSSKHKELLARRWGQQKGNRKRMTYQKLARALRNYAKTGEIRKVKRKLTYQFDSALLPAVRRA
Chain of ELF1 (P32519 whole entry): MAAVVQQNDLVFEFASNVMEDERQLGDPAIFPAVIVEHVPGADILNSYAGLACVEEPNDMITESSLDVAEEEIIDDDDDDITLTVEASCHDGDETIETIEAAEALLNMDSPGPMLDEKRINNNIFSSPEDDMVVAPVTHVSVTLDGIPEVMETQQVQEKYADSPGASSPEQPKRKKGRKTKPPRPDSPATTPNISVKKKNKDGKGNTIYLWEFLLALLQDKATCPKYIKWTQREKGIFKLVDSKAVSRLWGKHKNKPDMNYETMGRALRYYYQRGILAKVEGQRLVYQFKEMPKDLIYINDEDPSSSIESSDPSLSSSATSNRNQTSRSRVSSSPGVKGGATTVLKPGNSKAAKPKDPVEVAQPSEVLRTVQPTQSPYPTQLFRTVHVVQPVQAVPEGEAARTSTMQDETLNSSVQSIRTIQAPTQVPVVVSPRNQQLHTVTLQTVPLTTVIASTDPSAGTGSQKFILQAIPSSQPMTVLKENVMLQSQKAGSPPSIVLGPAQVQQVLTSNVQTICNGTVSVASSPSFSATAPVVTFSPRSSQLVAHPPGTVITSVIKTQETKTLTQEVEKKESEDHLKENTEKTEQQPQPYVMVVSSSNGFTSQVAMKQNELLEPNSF

In the case of ACTTGC, the binding signal in the test with FLI1 is 1.46 fold enrichment (6-mer frequency, TF over GST control); in the test with ELK1 it was 1.48 fold enrichment (6-mer frequency, TF over GST control); with GABPA, 1.42 fold enrichment (6-mer frequency, TF over GST control); with ERG, 1.41 fold enrichment (6-mer frequency, TF over GST control); with ELF1 it was 1.37 fold enrichment (6-mer frequency, TF over GST control); with EHF it was 1.52 fold enrichment (6-mer frequency, TF over GST control). Moreover, the binding signal with SPI1 was 1.54 fold enrichment (6-mer frequency, TF over GST control); with SPIB, 1.35 fold enrichment (6-mer frequency, TF over GST control); with ELK3, 1.35 fold enrichment (6-mer frequency, TF over GST control).
ATTTTT: the binding signal was 1.14 fold enrichment (6-mer frequency, TF over GST control) with FLI1; 1.14 fold enrichment (6-mer frequency, TF over GST control) with ELK1; 1.13 fold enrichment (6-mer frequency, TF over GST control) with GABPA; 1.1 fold enrichment (6-mer frequency, TF over GST control) with ERG; 1.14 fold enrichment (6-mer frequency, TF over GST control) with ELF1; 1.22 fold enrichment (6-mer frequency, TF over GST control) with EHF. In addition, the binding signal with SPI1 is 1.18 fold enrichment (6-mer frequency, TF over GST control); in the test with SPIB it was 1.19 fold enrichment (6-mer frequency, TF over GST control); with ELK3, 1.12 fold enrichment (6-mer frequency, TF over GST control).
TACCTC: the binding signal in the test with FLI1 is 1.25 fold enrichment (6-mer frequency, TF over GST control); with ELK1 it was 1.29 fold enrichment (6-mer frequency, TF over GST control); with GABPA it was 1.33 fold enrichment (6-mer frequency, TF over GST control); with ERG it was 1.19 fold enrichment (6-mer frequency, TF over GST control); in the test with ELF1, 1.25 fold enrichment (6-mer frequency, TF over GST control); with EHF, 1.2 fold enrichment (6-mer frequency, TF over GST control). For the same sequence, the binding signal was 1.27 fold enrichment (6-mer frequency, TF over GST control) with SPI1; 1.21 fold enrichment (6-mer frequency, TF over GST control) in the test with SPIB; 1.27 fold enrichment (6-mer frequency, TF over GST control) with ELK3.
With TCTCCC, the binding signal with FLI1 was 1.66 fold enrichment (6-mer frequency, TF over GST control); in the test with ELK1 it was 1.68 fold enrichment (6-mer frequency, TF over GST control); with GABPA, 1.74 fold enrichment (6-mer frequency, TF over GST control); in the test with ERG it was 1.54 fold enrichment (6-mer frequency, TF over GST control); with ELF1, 1.63 fold enrichment (6-mer frequency, TF over GST control); in the test with EHF it was 1.73 fold enrichment (6-mer frequency, TF over GST control). In addition, the binding signal with SPI1 is 1.47 fold enrichment (6-mer frequency, TF over GST control); in the test with SPIB it was 1.71 fold enrichment (6-mer frequency, TF over GST control); in the test with ELK3, 1.75 fold enrichment (6-mer frequency, TF over GST control).
For the sequence ACTTCG, the binding signal with FLI1 was 1.38 fold enrichment (6-mer frequency, TF over GST control); with ELK1 it was 1.38 fold enrichment (6-mer frequency, TF over GST control); with GABPA it was 1.46 fold enrichment (6-mer frequency, TF over GST control); with ERG it was 1.47 fold enrichment (6-mer frequency, TF over GST control); in the test with ELF1, 1.33 fold enrichment (6-mer frequency, TF over GST control); with EHF, 1.3 fold enrichment (6-mer frequency, TF over GST control). Besides, the binding signal in the test with SPI1 is 1.44 fold enrichment (6-mer frequency, TF over GST control); with SPIB, 1.39 fold enrichment (6-mer frequency, TF over GST control); with ELK3, 1.49 fold enrichment (6-mer frequency, TF over GST control).
On to CGTACT, for which the binding signal was 1.2 fold enrichment (6-mer frequency, TF over GST control) in the test with FLI1; 1.17 fold enrichment (6-mer frequency, TF over GST control) with ELK1; 1.19 fold enrichment (6-mer frequency, TF over GST control) in the test with GABPA; 1.16 fold enrichment (6-mer frequency, TF over GST control) with ERG; 1.27 fold enrichment (6-mer frequency, TF over GST control) with ELF1; 1.18 fold enrichment (6-mer frequency, TF over GST control) with EHF. The binding signal with SPI1 was 1.11 fold enrichment (6-mer frequency, TF over GST control); in the test with SPIB, 1.12 fold enrichment (6-mer frequency, TF over GST control); with ELK3, 1.26 fold enrichment (6-mer frequency, TF over GST control).
As to ACATAA, the binding signal is 1.01 fold enrichment (6-mer frequency, TF over GST control) with FLI1; 1.09 fold enrichment (6-mer frequency, TF over GST control) with ELK1; 1.08 fold enrichment (6-mer frequency, TF over GST control) with GABPA; 1.17 fold enrichment (6-mer frequency, TF over GST control) with ERG; 1.13 fold enrichment (6-mer frequency, TF over GST control) with ELF1; 1.1 fold enrichment (6-mer frequency, TF over GST control) with EHF. The binding signal is 1.08 fold enrichment (6-mer frequency, TF over GST control) in the test with SPI1; 1.1 fold enrichment (6-mer frequency, TF over GST control) with SPIB; 1.11 fold enrichment (6-mer frequency, TF over GST control) with ELK3.
